Test [1] concerns the target Calcium and integrin-binding protein 1 (Homo sapiens) (UniProt Q99828). Kind of test: Primary qHTS for Identification of Calcium Integrin Binding Protein 1 (CIB1) Competitor (AID 1508620).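 Also: GST tagged CIB1 binding a fluorescein labelled alphaIIb integrin peptide tracer; top concentration of the series differs between compounds; % is scaled to controls: 0 for no effect and ±100 for the full control effect.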 The method in brief: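 Fluorescence polarization competition: CIB1-GST (1 uM final) preincubated with compound 15 min at room temperature, then FITC-labeled alphaIIb peptide (100 nM final) added for another 15 min. Polarization read at Ex 480/Em 540.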

The target in test [2] is Glutathione peroxidase 1 (Homo sapiens) (UniProt P07203). Nature of the test: Primary qHTS Assay for Inhibitors of Recombinant Selenoprotein Glutathione Peroxidase 1 (GPX1) (AID 1845191). Also: nearly all actives have a fitted effect of over 65% in size. In outline: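 GPX1 10 nM, GR 100 nM, GSH 1 mM, NADPH 0.5 mM, CHP 0.5 mM (final). 30-min cpd preincubation, RT. Ex340/Em450 read t=0, t=15 min.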
Glutathione peroxidase 1 (Homo sapiens), sequence (P07203 whole entry, looked up): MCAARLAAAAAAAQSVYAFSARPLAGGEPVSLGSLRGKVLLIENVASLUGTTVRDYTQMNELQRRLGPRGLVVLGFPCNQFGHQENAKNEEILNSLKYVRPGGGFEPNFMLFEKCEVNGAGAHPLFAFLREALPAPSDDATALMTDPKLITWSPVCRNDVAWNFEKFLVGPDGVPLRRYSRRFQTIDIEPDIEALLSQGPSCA
Test [3] has as its target Phospholipid hydroperoxide glutathione peroxidase GPX4 (Homo sapiens) (UniProt P36969). Kind of test: Primary qHTS Assay for Inhibitors of Recombinant Selenoprotein Glutathione Peroxidase 4 (GPX4) (AID 1845192). Also: % is scaled to controls: 0 for no effect and ±100 for the full control effect; nearly all actives have a fitted effect of over 65% in size. The method in brief: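 qHTS, GR-coupled: GPX4 200 nM + cpd 30 min RT → GSH 1 mM, NADPH 0.5 mM, GR 100 nM → CHP 0.5 mM start; fluor 340/450 at t0 and t15 min; no-enzyme wells as control.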
(In general: Quantitative high-throughput screening tests each substance at several concentrations.)

In test [4] the target is Luciferin 4-monooxygenase (Photinus pyralis) (UniProt P08659). Nature of the test: Primary firefly luciferase (FLuc) qHTS assay for identification of artifact compounds. (AID 1845220). Also: nearly all actives have a fitted effect of over 60% in size. The settings on record: outcome: dose series up to 54.1 µM unless noted. The method in brief: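 In this counter-screen for luciferase artifacts, test compounds met substrate (10 uM each luciferin and ATP) before 10 nM enzyme started the reaction. Light output was measured 5 min later.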

Test [5] can be described thus: Primary fluorescence-based thiol-reactive (MSTI) qHTS assay for identification of artifact compounds. (AID 1845221).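 Also: thiol-reactive compounds lower the probe fluorescence signal; nearly all actives have a fitted effect of over 65% in size.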 In outline: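 A multi-concentration qHTS design tested compounds against 4 uM MSTI, pH 7.4 phosphate-buffered saline. Plates were protected from light for 1 h at room temperature before imaging fluorescence.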
Test [6] relates to Nanoluciferase (engineered Oplophorus gracilirostris luciferase). Nature of the test: Primary Nanoluciferase (NLuc) qHTS assay for identification of artifact compounds. (AID 1845222).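 Also: NLuc secreted into diluted conditioned medium of S16 cells.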 In outline: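 Using secreted nanoluciferase in S16 culture medium (0.22 um filtered, 1:55 dilution), compounds were preincubated 15 min at RT. Signal was generated with Nano-Glo reagent (1:100) over 5 min.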

A short description of test [7]: Primary redox qHTS assay for identification of artifact compounds. (AID 1845223).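 Also: 0% = DMSO and 100% = reference compound.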 The method in brief:
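Redox-cycling detection via DTT (250 uM final) oxidation coupled to Amplex Red (25 uM)/HRP (250 mU/mL) in HBSS. 15 min preincubation plus 30 min after DTT, room temperature. Ex/Em 525/598 nm; 4-parameter Hill fit against DMSO and 10 uM DA3003.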

The test system of test [8] is HaCat. Nature of the test: Cytotoxic Profiling of Annotated Libraries Using Quantitative High-Throughput Screening (AID 1296008). Also: nearly all actives have a fitted effect of over 60% in size. Also: potency is read from the fitted curve at half-maximal effect. As to max response: % is scaled to controls: 0 for no effect and ±100 for the full control effect. The settings on record: Five cell lines viability, CellTiter-Glo ATP luminescence, 48-72 h; max response: hits give low values. The method in brief: (§1)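 Compounds were pin-transferred onto cells and incubated 48 or 72 hr at 37 degree Celsius, 95% humidity. CellTiter-Glo was added, plates sat 10 min at room temperature, then ATP-coupled luminescence was imaged as the viability read-out.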

The test system of test [9] is NIH3T3. The test is described as above. The settings on record: Five cell lines viability, CellTiter-Glo ATP luminescence, 48-72 h; max response: hits give low values. The method in brief: as §1
For orientation: In ATP-based viability assays light output follows the ATP content of the culture.

The test system of test [10] is C33A. Nature of the test: Primary qHTS to identify gynecologic anti-cancer compounds using libraries of approved drugs and bioactive compounds (AID 1345084). Also: nearly all actives have a fitted effect of over 55% in size. Also: potency is read from the fitted curve at half-maximal effect. The settings on record: Gynecologic cancer cell panel viability, ATPlite luminescence, 48 h; series mostly up to 57.5 µM. In outline:
(§2)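 ATP-based viability (ATPlite), 1,000 cells/well, 16 h pre-incubation, 48 h compound at 37 C, 5% CO2, 15 min RT before read.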

Test [11] relates to CAOV3. Described as above. The following applies: Gynecologic cancer cell panel viability, ATPlite luminescence, 48 h; series mostly up to 57.5 µM. In outline:
as §2

Test [12] deals with CASKI. The description is as above. The following applies: Gynecologic cancer cell panel viability, ATPlite luminescence, 48 h; series mostly up to 57.5 µM. The method in brief:
as §2

The subject of test [13] is Es-2. The test is described as above. The settings on record: Gynecologic cancer cell panel viability, ATPlite luminescence, 48 h; series mostly up to 57.5 µM. In outline: as §2
The test system of test [14] is Hek293T. The description is as above. The following applies: Gynecologic cancer cell panel viability, ATPlite luminescence, 48 h, control line for the selectivity index; series mostly up to 57.5 µM. The method in brief:
as §2

Test [15] deals with JEG-3. The test is described as above. The following applies: Gynecologic cancer cell panel viability, ATPlite luminescence, 48 h; series mostly up to 57.5 µM. The method in brief: as §2
Test [16] relates to OV90. Described as above. The settings on record: Gynecologic cancer cell panel viability, ATPlite luminescence, 48 h; series mostly up to 57.5 µM. In outline:
as §2

The subject of test [17] is PA-1. The description is as above. The following applies: Gynecologic cancer cell panel viability, ATPlite luminescence, 48 h; series mostly up to 57.5 µM. The method in brief: as §2
The test system of test [18] is Tov-21-G. Described as above. The following applies: Gynecologic cancer cell panel viability, ATPlite luminescence, 48 h; series mostly up to 57.5 µM. The method in brief: as §2
The subject of test [19] is Tov112D. The test is described as above. The following applies: Gynecologic cancer cell panel viability, ATPlite luminescence, 48 h; series mostly up to 57.5 µM. The method in brief: as §2
Test [20] relates to Zika virus NS2B-NS3 protease (linked construct). Nature of the test: Primary screen NINDS Rhodamine qHTS for Zika virus inhibitors (AID 1347160). Also: nearly all actives have a fitted effect of over 55% in size. The method in brief: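 Single-chain NS2B-NS3 protease, 25 nM, pH 8.0; compounds preincubated 15 min. Activity: Rhodamine110 release from 1.5 microM substrate over 15 min, room temperature, data fitted to 4-parameter Hill.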

A number with no mark means an inactive call. Records with an inconclusive call do not appear. Activity calls are given as the source filed them. Calls follow the shape of the dose curve; as a rule, active = well fitted curve in the direction sought with a large enough effect; inconclusive = small, poorly fitted or top-dose-only effect, or another doubt; inactive = no such curve, though single readings can be large; an effect the other way counts as inactive or inconclusive.

Phospholipid hydroperoxide glutathione peroxidase GPX4 (Homo sapiens), sequence (P36969 whole entry, looked up): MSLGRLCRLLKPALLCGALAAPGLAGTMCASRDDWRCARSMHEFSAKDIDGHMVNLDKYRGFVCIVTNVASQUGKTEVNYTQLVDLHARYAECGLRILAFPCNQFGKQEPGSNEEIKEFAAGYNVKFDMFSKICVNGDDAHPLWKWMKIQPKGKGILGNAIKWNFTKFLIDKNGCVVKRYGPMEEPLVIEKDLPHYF
Calcium and integrin-binding protein 1 (Homo sapiens), sequence (Q99828 whole entry, looked up): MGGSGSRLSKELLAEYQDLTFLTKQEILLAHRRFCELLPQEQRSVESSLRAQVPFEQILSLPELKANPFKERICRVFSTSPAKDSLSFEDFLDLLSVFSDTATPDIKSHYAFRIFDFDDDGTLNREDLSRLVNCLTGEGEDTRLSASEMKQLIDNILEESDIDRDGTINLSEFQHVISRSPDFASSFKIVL

Regarding `CN1C(=O)C(Cc2ccc3ccccc3c2)N=C(c2ccc(O)cc2)c2cc(Cl)ccc21` (stereo not given), the Potency entry in test [1], in test [2], in [3], in [5], in test [6] and in test [7] was “inactive” each time. Besides, the Potency result in test [10], in test [11], in test [12], in test [13], in [14] and in test [15] was “inactive” each time. Further, the Potency result in test [16], in test [17], in [18] and in test [19] was “inactive” in each case. Also, the compound was called inactive in test [4] and in [8]. In addition, the max response in test [9] was -0.878%.
As to `C[C@@H](CN1CCC2(CC1)C(=O)NCN2c1cccc(F)c1)NC(=O)c1ccc(Br)cc1`, the Potency entry in test [20], in [1], in test [2], in test [3], in [5] and in test [6] was “inactive” each time. Also, the Potency entry in [7], in test [10], in test [11], in test [13], in test [15] and in test [16] was “inactive” in each case. Besides, the Potency result in test [17] and in test [18] was “inactive” in each case. Moreover, in test [4], the result was inactive.
As for `COC1CC(OC2CCC3(C=O)C(CCC4C3CCC3(C)C(C5=CC(=O)OC5)CCC43O)C2)OC(C)C1O` (stereo not given), the Potency result in [1], in [2], in test [3] and in test [6] was “inactive” throughout. In test [4], the outcome is “inactive [at 25.7 µM]”. Besides, the Potency is 2820 nM (active) in [8]; 141 nM (active) in test [10]; 316 nM (active) in test [11]; 1000 nM (active) in [12]; 251 nM (active) in [13]; 251 nM (active) in test [14]. Besides, the Potency in test [15] was 631 nM (active); in test [16], 1000 nM (active); in [17], 199 nM (active); in [18], 178 nM (active); in [19] it was 100 nM (active). Also, the max response in [9] is 0.727%.
On to `CCCCCn1cc(C(=O)c2cccc3ccccc23)c2ccccc21`, for which the Potency result in [20], in [1], in test [2], in test [3], in [5] and in [6] was “inactive” each time. In addition, the Potency entry in test [7], in [10], in test [11], in test [12], in test [13] and in test [14] was “inactive” throughout. Besides, the Potency entry in [15], in test [16], in test [17], in [18] and in test [19] was “inactive” each time. In [4], the result was inactive. The max response is -4.01% in [8] and 4.48% in test [9].
As to `O=C1CN=C(c2cccc(Br)c2)c2oc3ccccc3c2N1`, the Potency result in [20], in [1], in [2], in [3], in [5] and in test [6] was “inactive” each time. The Potency entry in test [7], in test [10], in test [11], in [12], in test [13] and in [16] was “inactive” in each case. For the same compound, the Potency entry in test [18] was “inactive”. Further, the compound was classed as inactive in [4].

(Values after PubChem BioAssay (NCATS).)
